Test results: PubChem BioAssay AID488862 (Broad Institute, 2010)
“And” between values parts separate entries of the source, which are not always exact repeats. Identical values can stand only once. In all, about 340,000 compounds went through this assay and about 1,200 (0.35%) were called active. This is one part of a sample in which actives are shown more often than they occur. Cut-off read from the data, not from the text of the source: active = inhibition above about 52%; inactive = the rest.

Experiment: suppresses PrP 5' UTR mRNA reporter expression (AID 488862); note: 0 = median of the neutral control wells
Conditions: cell-based PrP 5' UTR mRNA reporter, plate reader; active compounds read high; concentration not given here

Row | Structure (SMILES) | inhibition
1 | CC(C)(C)c1ccc(Oc2ccc(N)cc2)cc1 | 64.6% (active)
2 | O=C(COC(=O)c1ccccc1C(=O)N1CCN(c2ccccc2)CC1)NCc1ccccc1 | -7.33% (inactive)
3 | COc1ccc(C23NCCN2C(=O)c2ccccc23)cc1 (configuration not stated) | -5.86% (inactive)
4 | O=[N+]([O-])c1ccc(C=NN=Cc2ccc([N+](=O)[O-])cc2)cc1 | -32.5% (inactive)
5 | CCc1nn(CCCN2CCN(c3cccc(Cl)c3)CC2)c(=O)n1CCOc1ccccc1 | -17.3% (inactive) and 2.12% (inactive)
6 | Cc1cc(NC(=O)/C=C/C(=O)N(CC(=O)NC2CCCC2)c2ccc(F)cc2)no1 | 53.2% (active)
7 | O=S(=O)(Nc1ccc2nc(N3CCOCC3)sc2c1)c1ccccc1 | -104% (inactive)
8 | O=C(CSCc1ccccc1)N1CCc2ccccc21 | -80.4% (inactive)
9 | COC(=O)c1ccccc1NC(=O)CN(Cc1ccccc1)S(C)(=O)=O | -21.1% (inactive)
10 | CC(=O)c1ccc(Oc2cc(C)nc(-n3nc(C)cc3C)n2)cc1 | 63.6% (active)
11 | COc1ccccc1CNC(=O)CSc1nc(=O)n(Cc2ccncc2)c2c1CCC2 | 10.7% (inactive)
12 | N#Cc1nc(N)nc(N(c2ccccc2)c2ccccc2)n1 | -20.2% (inactive)
13 | CCCc1ccc(OCC(O)CN2CCN(CCO)CC2)cc1 (configuration not stated) | -4.25% (inactive)
14 | CN(C)c1ccc(CNC(=O)CN2C(=O)COc3ccc(S(=O)(=O)N4CCCC4)cc32)cc1 | -1.62% (inactive)
15 | COc1cccc(-n2c(=S)[nH]c3c(oc4ccccc43)c2=O)c1 | -5.49% (inactive)
16 | CCCCNCCS(=O)(=O)NCc1ccccc1 | -9.61% (inactive)
17 | O=C(NNC(=O)c1ccccc1O)c1ccccc1O | 58.9% (active)
18 | Cn1c(CC(=O)NNC(=O)c2ccccc2F)nc2ccccc21 | -14.3% (inactive)
19 | CCOC(=O)c1cnc(-n2nc(C)cc2C)nc1NNc1cc(C)nc(-c2ccccc2)n1 | 33.9% (inactive)
20 | COc1cc(NS(=O)(=O)c2ccc(NC(=S)NC(=O)c3ccccc3)cc2)nc(OC)n1 | 1.17% (inactive)
21 | Cn1c(SCC(=O)NC2CCCCC2)nnc1-c1cc2ccccc2o1 | -18.5% (inactive)
22 | COc1ccc(NC(=O)c2cc3nc(-c4ccccc4)cc(C)n3n2)cc1OC | -26.9% (inactive)

Row | Structure (SMILES) | inhibition
23 | COc1ccccc1N1CCN(C(=O)c2ccc(Cl)c(S(=O)(=O)N3CCCC3)c2)CC1 | -12.2% (inactive)
24 | COC(=O)C(C)Sc1ccc2nnc(-c3cccc(F)c3)n2n1 (configuration not stated) | -8.06% (inactive)
25 | CCC(=O)c1cn(CCOc2ccccc2OC)c2ccccc12 | -20.1% (inactive)
26 | O=C(c1cccs1)n1nc(NCc2ccccc2)nc1NCc1ccccc1 | -11.8% (inactive)
27 | O=C(c1cc2ccccc2o1)N1CCN(Cc2ccccc2)CC1 | -15% (inactive)
28 | CC(=O)Nc1ccc(C(=O)Nc2cc(S(=O)(=O)N3CCOCC3)ccc2N2CCOCC2)cc1 | 2.41% (inactive)
29 | Cc1cc(O)c(C(=O)/C=C/c2c(F)c(F)c(F)c(F)c2F)c(=O)o1 | 8.81% (inactive)
30 | Cc1nc(C(=O)NCc2ccccc2)sc1C1(C)CC(c2cccnc2)=NO1 (configuration not stated) | -16.5% (inactive)
31 | COc1ccccc1-c1nnc2n1N=C(c1ccc(OC(F)F)c(OCC3CC3)c1)CS2 | -3.8% (inactive)
32 | c1c2c(cc3sc(N4CCCCC4)nc13)OCCO2 | 76.1% (active)
33 | CN(C)CCN(C(=O)C1CCCCC1)c1nc2cc3c(cc2s1)OCO3 | -8.29% (inactive)
34 | O=C(CN1C2CCC1CC(NC(=O)C1CC1)C2)NCc1ccccc1 (configuration not stated) | -21.6% (inactive)
35 | CN(CCO)c1ccc(/C=N/Nc2nncc3ccccc23)cc1 | 79.8% (active)
36 | COc1cc(SC)ccc1C(=O)Nc1nc(C)cs1 | 87% (active)
37 | Cc1ccc(C(c2sc3nc(C)nn3c2O)N2CCN(c3ccccc3)CC2)cc1 (configuration not stated) | -16.6% (inactive)
38 | Cc1cc(C)nc(/N=C2\NC(=O)CC(C(=O)O)N2c2ccc(Cl)cc2Cl)n1 (configuration not stated) | -13.6% (inactive)
39 | CC(=O)N1CCc2cc(S(=O)(=O)Nc3ccccc3N3CCN(C)CC3)ccc21 | -36.7% (inactive)
40 | CC1O[C@@H](OC2C(O)C(C)O[C@H](OC(=O)[C@]34CCC(C)(C)C[C@H]3C3=CCC5[C@@]6(C)CC(O)C(O[C@@H]7OC(CO)C(O)[C@@H](O)[C@@H]7O)[C@@](C)(C(=O)O)C6CC[C@@]5(C)[C@]3(CO)CC4)C2O[C@H]2OC(C)[C@@H](O[C@@H]3OCC(O[C@@H]4OC(CO)C(O)[C@H](O)C4O)[C@@H](O)[C@@H]3O)[C@H](O)C2O)C(O)C(O)C1O (some centres not stated) | -19.6% (inactive)
41 | CC(C)C(C)NC(=O)COc1nc2ccccc2nc1N(C)C1CCCCC1 (configuration not stated) | -28.4% (inactive)
42 | CC1(C)O[C@@H]2[C@H](O1)[C@@H](COS(=O)(=O)O)O[C@H]2n1cnc2c(=O)[nH]cnc21 | -8.78% (inactive)
43 | CC(=NCc1ccco1)c1c(C(F)(F)F)[nH]n(-c2nc3ccccc3s2)c1=O | 0.0675% (inactive)
44 | CN=C1SC(C(=O)O)CC(=O)N1C (configuration not stated) | -12.6% (inactive)

Row | Structure (SMILES) | inhibition
45 | O=C(CCc1ccccc1)NCCc1cccs1 | -25.9% (inactive)
46 | O=[N+]([O-])c1ccc(NC(=S)N2CCN(c3ccccn3)CC2)cc1 | -31.5% (inactive)
47 | COc1ccc(/C=C/c2noc(-c3ccccc3OC(C)=O)n2)cc1 | -28.8% (inactive)
48 | COc1cccc2c1C(=O)c1c(O)c3c(c(O)c1C2=O)CC(O)(C(C)=NNC(=O)c1ccc(Cl)c(Cl)c1)CC3OC1CC(N)C(O)C(C)O1 (configuration not stated) | 81% (active)
49 | COc1ccc(C(=O)Nc2cc(C)c(NC(=O)c3ccccc3OC)cn2)cc1 | -9.89% (inactive)
50 | Cc1ccc(-c2cc(N)on2)cc1 | -33% (inactive)
51 | CCOC(=O)c1cc2sccc2n1Cc1ccc(C#N)cc1 | -13.3% (inactive)
52 | O=C1[C@@H](c2ccccc2)[C@@H](c2ccccc2)N1c1cccnc1 | 59.7% (active)
53 | CC[n+]1c(C)n(-c2ccccc2)c2ccc(NC(C)=O)cc21 | -45% (inactive)
54 | O=C(Nc1ccc([N+](=O)[O-])cc1)OCCc1ccccn1 | -55.9% (inactive)
55 | CS(=O)(=O)N(CC(=O)N1CCOCC1)c1ccc2c3c(cccc13)CC2 | -19.4% (inactive)
56 | COc1ccc(OC)c(NC(=O)c2sc3nc(C)cc(C)c3c2N)c1 | -9.33% (inactive)
57 | O=C(Nc1ccc2c(c1)OCCO2)C1CCCC1 | 56.5% (active)
58 | C/C(CC(=O)Nc1ccc(C)cc1C)=N\NC(=O)C(C)C | -21% (inactive)
59 | C/C(=N\NC(=O)c1ccc2ccccc2c1)c1cccnc1 | -12.7% (inactive)
60 | CCC(C)Cn1c(O)cc2nn(-c3nc4ccccc4s3)c(=O)c-2c1C (configuration not stated) | 92.2% (active)
61 | Cc1ccsc1C(=O)OCC(=O)c1cc(C)n(CC2CCCO2)c1C (configuration not stated) | 78.7% (active)
62 | O=C(c1cc2sccc2n1Cc1ccc(F)cc1)N1CCc2ccccc21 | -33% (inactive)
63 | COc1ccc(OCC(=O)N2CCN(C(=O)c3cccs3)CC2)cc1 | -6.1% (inactive)
64 | Cc1ccc(/C=C2/SC(=S)N(CCC(=O)NCCCN3CCOCC3)C2=O)cc1 | -12.2% (inactive)
65 | CCc1cc2c(N3CCN(c4nnc(CC)s4)CC3)ncnc2s1 | 2.26% (inactive)
66 | CC12CCC3C(CCC4CC(=O)CCC43C)C1CC(=NO)C2=O (configuration not stated) | 52% (active)

Row | Structure (SMILES) | inhibition
67 | COc1ccc(-c2nc(-c3ccccc3)no2)c(OC)c1 | 66.6% (active)
68 | COc1ccc(NS(=O)(=O)c2ccc(N3CCOCC3)c(NC(=O)/C=C/C(=O)O)c2)cc1 | -1.46% (inactive)
69 | COc1ccc(S(=O)(=O)Nc2cc(C)on2)cc1NC(C)=O | -6.37% (inactive)
70 | COc1cc([N+](=O)[O-])ccc1NC(=S)N1CCN(c2ccccn2)CC1 | 60.8% (active)
71 | Cn1c(-c2ccccc2)c[n+]2c1CCCCC2 | -9.16% (inactive)
72 | Cc1cc(NC(=O)Nc2ccc(Cl)cc2)n(-c2ccccc2)n1 | -39.6% (inactive)
73 | COc1cccc2c1OCC1COc3c(c(=O)n(C)c(=O)n3C)C21 (configuration not stated) | -23.4% (inactive)
74 | COc1cccc2c1OCC(C(=O)NCc1ccc(Cl)cc1Cl)=C2 | -13% (inactive)
75 | O=C(C(=O)N1CCc2ccccc2C1)c1c[nH]c2ccccc12 | -13.2% (inactive)
76 | CC1CCCN(C(=O)CN2C(=O)c3ccccc3S2(=O)=O)C1 (configuration not stated) | -26.3% (inactive)
77 | Cn1c(Cc2cccs2)nnc1SCC(=O)Nc1ccccc1 | -26.4% (inactive)
78 | CN1CCN(c2ccc([N+](=O)[O-])c(Sc3nc4ccccc4[nH]3)c2)CC1 | -6.9% (inactive)
79 | NS(=O)(=O)c1ccc(CNC(=O)c2ccc(Cl)cc2[N+](=O)[O-])cc1 | -4.62% (inactive)
80 | c1ccc(-n2ncc(-c3nn[nH]n3)n2)cc1 | -12.7% (inactive)
81 | COc1ccc(C(=O)Nc2cccc(/C=C(/CCC(=O)O)c3nc4ccccc4s3)c2)cc1 | -8.9% (inactive)
82 | Cc1ccc(-c2cc(C(=O)NCc3cn(C)nc3C)c3cc(Br)ccc3n2)cc1 | -28.8% (inactive)
83 | Cc1noc(C)c1S(=O)(=O)Nc1ccc(C(=O)N2CCN(c3ccc(F)cc3)CC2)cc1 | 44.2% (inactive)
84 | COc1ccccc1C1C2=C(COC2=O)Nc2cc3c(cc21)OCO3 (configuration not stated) | 65.7% (active)
85 | COc1ccc(OC)c(-c2csc(-c3cccs3)n2)c1 | 4.49% (inactive)
86 | NC(=O)c1oc2ccccc2c1NC(=O)CS(=O)(=O)c1ccccc1 | 10.2% (inactive)
87 | COc1cc(SC)ccc1C(=O)N(Cc1ccccc1)c1ccccc1 | -4.63% (inactive)
